In PubChem BioAssay:
Active and inactive are the calls of the source.

Assays:
[1] = binders of probe aFSTL3 on microarray, primary screen, stem cell growth factor project, biochemical, small-molecule microarray, fluorescence 635/667 (AID 1064); details: higher = more signal;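 further: measures binding of the biotinylated anti-FSTL3 antibody to printed compounds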
[2] = binders from COS7 lysate, DM2A8 probe, primary screen, torsin A project, cell lysate, small-molecule microarray, fluorescence 635/667 (AID 1065); details: higher = more signal, COS7 lysate expressing mutant human TOR1A
[3] = binders of probe aFGF2 on microarray, primary screen, stem cell growth factor project, biochemical, small-molecule microarray, fluorescence 635/667 (AID 1067); details: higher = more signal;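 further: measures binding of biotinylated aFGF2 protein to printed compounds on slides; z-score merges feature fluorescence and signal-to-noise across triplicate slides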
[4] = binders of probe aFGF10 on microarray, primary screen, stem cell growth factor project, biochemical, small-molecule microarray, fluorescence 635/667 (AID 1071); details: higher = more signal;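 further: score merges 667 nm spot intensity and signal to noise from triplicate slides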
[5] = target: Neurogenic locus notch homolog protein 2 (Homo sapiens) (UniProt Q04721); experiment: Notch2 binders on small-molecule microarrays, primary screen, biochemical, small-molecule microarray, 635 nm fluorescence, stem cell growth factors (AID 1073); details: Notch2 binding, higher = more signal
[6] = target: Pro-neuregulin-1, membrane-bound isoform (Homo sapiens) (UniProt Q02297); experiment: NRG1 binders on small-molecule microarrays, primary screen, psychiatric disease protein project, biochemical, small-molecule microarray, fluorescence 635/667 (AID 1075); details: NRG1 binding, 635 nm fluorescence, higher = more signal;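 further: score combines 667 nm spot fluorescence with signal to noise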
[7] = test system: Neuregulin-1 EGF-like domain; experiment: binders of neuregulin-1 EGF-like domain, primary screen, biochemical, small-molecule microarray, 635 nm fluorescence (AID 1081); details: small-molecule microarray binding, higher = more signal;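 further: binding of the protein to compounds printed on small-molecule microarray slides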
[8] = FRG1 promoter luciferase signal modulators, primary screen, FRG1 inhibition for FSHD, cell-based, C2C12 myotubes, firefly/Renilla luciferase, luminescence (AID 1084); details: higher = more signal, called active from +8 up or from −8 down
[9] = binders of probe aFST on microarray, primary screen, stem cell growth factor project, biochemical, small-molecule microarray, fluorescence 635/667 (AID 1086); details: higher = more signal;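 further: score merges 667 nm fluorescence with signal-to-noise of each printed compound spot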
[10] = binders of probe aHhip on microarray, primary screen, stem cell growth factor project, biochemical, small-molecule microarray, fluorescence 635/667 (AID 1087); details: higher = more signal;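 further: score merges spot fluorescence at 667nm with spot signal to noise ratio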

Sequence of Neurogenic locus notch homolog protein 2 (Homo sapiens) (Q04721 whole entry, looked up, canonical isoform): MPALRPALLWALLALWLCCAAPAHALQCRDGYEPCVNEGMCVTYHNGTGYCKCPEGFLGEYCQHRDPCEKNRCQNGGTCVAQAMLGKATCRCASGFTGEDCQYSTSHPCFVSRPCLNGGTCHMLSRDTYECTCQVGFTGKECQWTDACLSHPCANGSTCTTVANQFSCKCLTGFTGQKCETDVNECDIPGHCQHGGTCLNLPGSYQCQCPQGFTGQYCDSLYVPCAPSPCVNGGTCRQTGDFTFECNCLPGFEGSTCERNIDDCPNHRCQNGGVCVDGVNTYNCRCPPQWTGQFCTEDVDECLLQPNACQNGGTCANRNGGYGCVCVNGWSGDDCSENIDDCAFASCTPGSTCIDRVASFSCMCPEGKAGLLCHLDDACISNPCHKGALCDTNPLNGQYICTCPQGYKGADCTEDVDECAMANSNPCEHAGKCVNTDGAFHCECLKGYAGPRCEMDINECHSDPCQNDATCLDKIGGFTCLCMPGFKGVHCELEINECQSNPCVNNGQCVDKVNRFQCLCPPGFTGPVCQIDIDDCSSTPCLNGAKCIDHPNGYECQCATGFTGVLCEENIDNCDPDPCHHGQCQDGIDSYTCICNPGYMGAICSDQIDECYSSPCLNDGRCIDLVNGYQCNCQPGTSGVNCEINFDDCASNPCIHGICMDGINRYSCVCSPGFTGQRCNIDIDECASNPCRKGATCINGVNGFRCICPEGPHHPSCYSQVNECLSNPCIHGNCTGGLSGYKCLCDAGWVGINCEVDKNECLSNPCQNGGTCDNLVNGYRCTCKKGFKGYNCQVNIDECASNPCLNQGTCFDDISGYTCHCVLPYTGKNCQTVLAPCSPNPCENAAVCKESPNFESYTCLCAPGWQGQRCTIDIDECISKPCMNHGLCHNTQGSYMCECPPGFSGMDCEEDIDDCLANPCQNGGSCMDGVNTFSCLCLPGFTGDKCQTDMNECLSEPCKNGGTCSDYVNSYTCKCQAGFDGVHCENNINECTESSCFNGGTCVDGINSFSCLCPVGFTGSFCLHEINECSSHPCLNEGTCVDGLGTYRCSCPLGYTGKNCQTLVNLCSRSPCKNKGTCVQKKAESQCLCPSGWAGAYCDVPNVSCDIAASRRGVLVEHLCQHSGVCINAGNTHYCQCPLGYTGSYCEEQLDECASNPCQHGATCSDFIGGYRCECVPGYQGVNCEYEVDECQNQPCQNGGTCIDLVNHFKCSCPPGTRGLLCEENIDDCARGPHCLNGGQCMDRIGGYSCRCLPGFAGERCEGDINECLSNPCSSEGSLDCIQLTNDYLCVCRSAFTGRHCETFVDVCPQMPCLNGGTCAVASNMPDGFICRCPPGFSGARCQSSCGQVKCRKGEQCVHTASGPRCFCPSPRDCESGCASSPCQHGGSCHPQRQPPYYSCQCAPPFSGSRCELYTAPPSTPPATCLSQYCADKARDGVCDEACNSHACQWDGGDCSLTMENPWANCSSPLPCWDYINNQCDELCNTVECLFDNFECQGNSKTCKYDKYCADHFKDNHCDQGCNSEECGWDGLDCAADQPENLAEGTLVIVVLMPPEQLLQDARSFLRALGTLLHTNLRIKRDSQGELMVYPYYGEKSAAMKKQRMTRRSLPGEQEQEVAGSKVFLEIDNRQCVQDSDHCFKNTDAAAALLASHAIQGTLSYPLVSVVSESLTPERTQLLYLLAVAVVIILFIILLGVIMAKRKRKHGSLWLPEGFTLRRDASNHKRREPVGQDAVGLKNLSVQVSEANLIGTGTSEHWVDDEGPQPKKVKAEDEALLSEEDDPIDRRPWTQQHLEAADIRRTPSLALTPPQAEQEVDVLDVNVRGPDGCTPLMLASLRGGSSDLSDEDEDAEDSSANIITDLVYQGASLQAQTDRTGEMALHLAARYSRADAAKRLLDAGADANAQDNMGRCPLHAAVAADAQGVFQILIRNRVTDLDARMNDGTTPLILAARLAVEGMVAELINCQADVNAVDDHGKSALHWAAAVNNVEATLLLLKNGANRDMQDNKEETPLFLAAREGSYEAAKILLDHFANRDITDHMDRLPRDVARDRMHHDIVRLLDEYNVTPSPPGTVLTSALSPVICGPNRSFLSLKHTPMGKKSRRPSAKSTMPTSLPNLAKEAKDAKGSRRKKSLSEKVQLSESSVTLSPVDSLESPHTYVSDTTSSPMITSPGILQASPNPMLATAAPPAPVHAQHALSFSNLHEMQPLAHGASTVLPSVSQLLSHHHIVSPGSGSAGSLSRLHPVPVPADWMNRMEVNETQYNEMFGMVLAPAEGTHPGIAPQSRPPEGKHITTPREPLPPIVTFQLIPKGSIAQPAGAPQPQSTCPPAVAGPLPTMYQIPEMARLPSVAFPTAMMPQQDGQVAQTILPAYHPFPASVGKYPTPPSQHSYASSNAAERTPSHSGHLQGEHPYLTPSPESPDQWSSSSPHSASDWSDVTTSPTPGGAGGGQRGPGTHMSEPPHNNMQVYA
Sequence of Pro-neuregulin-1, membrane-bound isoform (Homo sapiens) (Q02297 whole entry, looked up, the tested form may be a part, canonical isoform): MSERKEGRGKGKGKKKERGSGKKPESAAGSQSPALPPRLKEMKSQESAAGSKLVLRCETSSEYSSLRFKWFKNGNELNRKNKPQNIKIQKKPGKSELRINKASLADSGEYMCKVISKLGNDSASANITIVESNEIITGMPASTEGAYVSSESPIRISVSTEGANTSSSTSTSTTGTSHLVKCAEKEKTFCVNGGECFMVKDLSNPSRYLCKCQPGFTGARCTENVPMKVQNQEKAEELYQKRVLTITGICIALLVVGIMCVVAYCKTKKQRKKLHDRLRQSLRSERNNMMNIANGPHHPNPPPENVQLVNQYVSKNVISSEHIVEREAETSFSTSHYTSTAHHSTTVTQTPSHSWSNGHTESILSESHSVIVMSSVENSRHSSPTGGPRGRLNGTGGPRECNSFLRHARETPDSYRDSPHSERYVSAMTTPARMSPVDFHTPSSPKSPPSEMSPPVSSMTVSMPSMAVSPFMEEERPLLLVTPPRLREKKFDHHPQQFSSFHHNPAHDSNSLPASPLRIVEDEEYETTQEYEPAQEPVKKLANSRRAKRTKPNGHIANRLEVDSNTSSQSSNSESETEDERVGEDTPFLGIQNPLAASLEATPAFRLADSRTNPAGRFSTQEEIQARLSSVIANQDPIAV

SMILES | composite z-score [1] | composite z-score [2] | composite z-score [3] | composite z-score [4] | composite z-score [5] | composite z-score [6] | composite z-score [7] | z-score [8] | composite z-score [9] | composite z-score [10]
NCCCCCNC(=O)[C@H]1C[C@H]2C(=O)N[C@@H](Cc3ccccc3)C(=O)N2[C@H]1c1cccc(OCCO)c1 | 2.24 | 0.387 | 0.0364 | 0.116 | 0.352 | 2.05 | 0.408 | 1.27 (inactive) | 1.04 | 0.705
[N-]=[N+]=NCc1ccccc1[C@H]1OC(c2ccc(OCCCO)cc2)=N[C@@]1(Cc1ccccc1)C(=O)N1CCCCC1 | -0.222 | 0.368 | 0.022 | 0.78 | 1.46 | 0.947 | 1.18 | -2.51 (inactive) | 0.573 | -0.201
O=C1C2C=CC(C(O)COCc3ccccc3)N(Nc3ccc([N+](=O)[O-])cc3)C2C(=O)N1c1ccccc1 (stereo not given) | 0.0903 | -0.58 | -0.0004 | 1.14 | 1.57 | 0.661 | 1.32 | 0.123 (inactive) | 1.44 | -0.145
COc1cc2c(cc1OC)CN(C(=O)[C@H]1[C@@H]3C(=O)O[C@@H](c4ccccc4)[C@@H](c4ccccc4)N3[C@@H](c3ccccc3OCCO)[C@]13C(=O)Nc1ccc(C#CCCO)cc13)CC2 | -0.39 | 0.282 | 0.0094 | 0.339 | 0.775 | 1.27 | 1.07 | -2.07 (inactive) | 0.369 | -0.0994
CC(C)CCC[C@@H](C)[C@H]1CC[C@@]2(C)C3=C(CC[C@]12C)[C@@]1(C)CC[C@H](OC(=O)c2ccc(C(F)(F)F)nc2)C(C)(C)C1CC3 (stereo not given in full) | -0.438 | 0.441 | -0.103 | 0.312 | 0.443 | -0.323 | 0.198 | -1.46 (inactive) | -0.108 | 0.223
Cc1ccc(S[C@]2(C(=O)O)CC(=O)N(Cc3ccccc3C(F)(F)F)[C@@H]2c2ccc(CO)cc2I)cc1 | -0.0699 | 0.979 | -0.1 | -0.0146 | -1.23 | 0.695 | 0.559 | 0.371 (inactive) | -0.387 | -0.334
C=C(CCCC)/C(=C/C[C@H](OC(C)=O)c1ccccc1OCCO)c1cnc2ccccc2c1 | -0.279 | 0.0976 | -0.115 | 0.506 | 0.3 | 0.324 | 1.04 | -1.48 (inactive) | 0.162 | 0.0505
COc1ccc([C@H]2C[C@H]3C(Br)=C[C@@]2(CO)C(=O)[C@]32CO2)cc1 | -0.035 | -0.512 | -0.0563 | 0.0327 | 0.269 | -0.202 | -0.333 | 1.26 (inactive) | 0.0716 | -0.175
O=C1[C@H]2C=C(I)[C@H](C[C@@H]2OCCCCO)[C@@]12CO2 | -0.0695 | 2.01 | 0.209 | -0.484 | -0.542 | -0.456 | 0.576 | 0.988 (inactive) | -0.174 | 0.162
CO[C@H]1O[C@H](CO)[C@@H](OC(=O)Nc2ccc(Oc3ccccc3)cc2)[C@H](OC(=O)Nc2ccc3c(c2)OCO3)[C@@H]1OC(=O)Nc1ccc2c(c1)OCO2 | 0.154 | 0.333 | -0.0493 | 1.22 | 1.55 | 0.516 | 1.09 | -0.0746 (inactive) | 0.8 | 0.28
C#CCN(C/C=C/c1ccccc1)[C@H](CO)c1ccccc1 | -0.565 | 0.484 | -0.182 | -0.254 | 0.261 | -0.516 | -0.0706 | -0.786 (inactive) | 0.288 | 0.0156
CC(C)OC(=O)C=C1C[C@@H](c2cccc(Cl)c2)O[C@@H](c2cccc(Cl)c2)O1 | 0.614 | 0.31 | 0.0442 | 0.771 | 0.028 | 0.903 | 0.891 | -0.582 (inactive) | 0.186 | -0.189
O=C1NC(=O)C2C1C=CC(C(O)c1ccc(-c3ccccc3)s1)N2Nc1ccc(Cl)cc1Cl (stereo not given) | 0.0065 | 0.285 | 0.107 | 0.297 | 1.21 | 1.48 | 0.706 | 2.38 (inactive) | 1.16 | -0.0645
CCOC(=O)C[C@H]1[C@H](OC(=O)c2ccc(-c3ccccc3)cc2)[C@@H](NC(=O)c2ccccc2)c2cc(OCCCO)ccc2N1C(=O)Cc1ccc(OC)cc1 | -0.287 | -0.0212 | -0.163 | 0.0185 | -0.639 | -0.31 | -0.198 | -0.304 (inactive) | -0.0166 | -0.374
CC(c1ccccc1)C(O)C1C=CC2C(=O)N(C)C(=O)C2N1NC(=O)OC(C)(C)C (stereo not given) | 0.301 | 0.518 | 0.225 | 0.626 | 1.21 | 1.91 | 1.17 | 1.89 (inactive) | 1.14 | -0.0645
COc1ccc([Si](C)(C)[C@@H]2[C@@H](CCn3cc([C@H](O)c4ccccc4)nn3)O[C@]3(C(=O)N(Cc4cccc(N5CCC5=O)c4)c4ccccc43)[C@H]2C)cc1 | -0.0168 | -0.185 | -0.116 | 0.232 | -0.205 | 0.292 | 0.729 | 0.795 (inactive) | -0.162 | -0.249
O[C@@H](Cc1ccccc1)[C@@H](/C=C/C1CC1)NCc1cccc(Cl)c1 | 1.53 | 0.0563 | -0.224 | -0.813 | -1.43 | -0.146 | -0.344 | -0.715 (inactive) | -0.699 | -0.0994
COc1ccc(CCNC(=O)[C@@]2(c3ccc([N+](=O)[O-])cc3)CC(=O)N(CC34CC5CC(CC(C5)C3)C4)[C@@H]2c2ccc(CO)cc2I)cc1 | -0.235 | 1 | 0.0569 | 0.377 | 0.6 | 1.09 | 1.2 | -1.64 (inactive) | -0.0217 | -0.446
COc1cc2c(cc1O)C(c1cccs1)N(Cc1ccc([N+](=O)[O-])o1)CC2 (stereo not given) | -0.116 | 1.85 | -0.0265 | 0.724 | 0.881 | 1.54 | 0.387 | -1.63 (inactive) | 0.583 | -0.0994
COC(=O)[C@H](Cc1ccccc1)N[C@H](/C=C/C1CC1)[C@@H](O)Cc1ccccc1 | 0.128 | 0.1 | -0.202 | -0.471 | -0.567 | -0.0373 | -0.626 | -1.72 (inactive) | -0.474 | -0.132
CCOC(=O)C1=CCC(c2ccc(F)cc2)N(S(=O)(=O)c2ccc(C)cc2)C1 (stereo not given) | 0.605 | 0.816 | 0.0198 | -0.105 | 0.552 | 0.199 | 0.116 | -2.7 (inactive) | 0.135 | -0.226
CC(=O)Nc1cc(Br)ccc1C(=O)NCc1ccccc1 | -0.16 | -0.0459 | 0.0213 | -0.0284 | 0.359 | 0.685 | 1.23 | 0.0163 (inactive) | -0.0314 | -0.226
